# Measurements reported in the supplement of paper PMC6953052.
# The full ranking holds about 1,700 compounds; the median of “fraction of GFP-LC3-positive cells (≥5 vesicles/cell)” is about 0.43, and the highest 2% start at about 0.81. The full list was thinned out, with the highest values kept by preference.
# System: CbCln3 Δex7/8/Δex7/8 GFP-LC3 cerebellar neuronal cells
# Test: fraction of GFP-LC3-positive cells (≥5 vesicles/cell); higher = more autophagosome accumulation
# Summary of the method: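 Wild-type or mutant CbCln3 cerebellar cells stably expressing GFP-LC3 were plated at 2 × 10^3 per well in 384-well plates and received ~50 nL of compound in DMSO by pin transfer, in duplicate, for 24 h at 33 °C. Hoechst 33342 and LysoTracker Red were added for the last 30 min, after which cells were fixed in 3.2% PFA and three fields per well were imaged at 10×. CellProfiler counted GFP-LC3 vesicles per cell, and out-of-focus images were excluded. The reported value is the fraction of cells reaching a vesicle-count cutoff of 5 or more, averaged over duplicates.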
row,SMILES,fraction of GFP-LC3-positive cells
1,C=C(C)[C@H]1O[C@H]2CC[C@@]3(C)[C@@](O)(CC[C@H]4[C@@H]5OC(C)(C)[C@H]6C[C@@H]7C(=C)Cc8c(Cl)cc9[nH]c(c5c9c8[C@@]76O)[C@@]43C)[C@]23O[C@@H]3[C@H]1O,0.866
2,CC[C@H]1CN2CCc3cc(OC)c(OC)cc3[C@@H]2C[C@@H]1C[C@H]1NCCc2cc(OC)c(OC)cc21.Cl.Cl [Emetine dihydrochloride],0.546
3,Br.C[C@@H]1NCCc2cc(O)c(O)cc21 [Salsolinol hydrobromide],0.504
4,C/C=C(/C)C(=O)O[C@H]1C(C)=C2[C@H]([C@@H]1OC(=O)CCCCCCC)[C@@](C)(OC(C)=O)C[C@H](OC(=O)CCC)[C@@]1(O)[C@H]2OC(=O)[C@@]1(C)O,0.847
5,"N=C(N)NOCC[C@H](N)C(=O)O.O.O=S(=O)(O)O [Canavanine sulfate monohydrate (L,+)]",0.416
6,CCCC(C)(COC(N)=O)COC(=O)NC(C)C (stereo unspecified) [Carisoprodol],0.466
7,C[N+](C)(C)CCCCCCCCCC[N+](C)(C)C.[Br-].[Br-] [Decamethonium bromide],0.418
8,C/C1=C/C(=O)O[C@@H]2C[C@@H](CC[C@H](C)/C=C\CC1)O[C@@](O)([C@@H]1CSC(=O)N1)C2 [Latrunculin B],0.84
9,C[C@@]12N[C@@H](Cc3ccccc31)c1ccccc12.O=C(O)/C=C\C(=O)O [(-)-MK 801 hydrogen maleate],0.432
10,CC(=O)c1c(O)c(C)c(O)c(Cc2c(O)c3c(c(C(=O)/C=C/c4ccccc4)c2O)OC(C)(C)C=C3)c1O [Rottlerin],0.553
11,CC(=O)c1c(O)c(C)c(O)c(Cc2c(O)c3c(c(C(=O)/C=C/c4ccccc4)c2O)OC(C)(C)C=C3)c1O,0.551
12,CC(=O)O[C@H]1CC[C@@]2(C)C(=CC[C@@H]3[C@@H]2CC[C@]2(C)C(=O)CC[C@@H]32)C1 [Dehydroisoandosterone 3-acetate],0.384
13,CN1C(CC(O)c2ccccc2)CCCC1CC(O)c1ccccc1.Cl (stereo unspecified) [Lobelanidine hydrochloride],0.433
14,COc1cc2c(cc1O)[C@@H]1Cc3ccc(OC)c(O)c3CN1CC2 [Scoulerine],0.821
15,"COc1ccc2c(c1OC)CN1CCc3cc4c(cc3C1C2)OCO4 (stereo unspecified) [(d,l)-Tetrahydroberberine]",0.303
16,COc1ccc2c(c1O)-c1c(OC)c(OC)cc3c1[C@H](C2)N(C)CC3 [Isocorydine (+)],0.379
17,C[C@H]1O[C@@H](OC2CC[C@]3(C=O)[C@H]4CC[C@]5(C)[C@@H](C6=CC(=O)OC6)CC[C@]5(O)[C@@H]4CC[C@]3(O)C2)C[C@H](O)[C@@H]1O (stereo partly specified) [Helveticoside],0.378
18,N#CC(C#N)=Cc1ccc(O)cc1 [Tyrphostin-8],0.461

row,SMILES,fraction of GFP-LC3-positive cells
1,CCN1C[C@@]2(COC)C3[C@@H](OC)[C@H]4[C@@H]1[C@@]3(C1C[C@@]3(O)[C@H](OC(=O)c5ccccc5)C1[C@]4(OC(C)=O)[C@@H](O)[C@H]3OC)[C@@H](OC)C[C@H]2O (stereo partly specified) [Aconitine],0.413
2,Cc1c2ccncc2c(C)c2c1[nH]c1ccccc12 [Ellipticine],0.954
3,Cc1nccc2c1[nH]c1ccccc12.Cl [Harmane hydrochloride],0.55
4,O=C(CCCN1CCC(n2c(=O)[nH]c3ccccc32)CC1)c1ccc(F)cc1 [Benperidol],0.358
5,COc1cc2c(c(OC)c1OC)-c1ccc(OC)c(=O)cc1[C@@H](NC(C)=O)CC2 [Colchicine],0.906
6,COc1cc2c(c(OC)c1OC)-c1ccc(O)c(=O)cc1[C@@H](N)CC2 [Trimethylcolchicinic acid],0.415
7,COC1=C[C@@H]2C3=C([C@@H]2C1=O)[C@@H](NC(C)=O)CCc1cc(OC)c(OC)c(OC)c13 [Lumicolchicine gamma],0.401
8,CC[C@@H]1/C=C/C=C/C[C@H](C)[C@@H](O)[C@](C)(O)C(=O)[C@H](C)[C@@H](O)[C@H](C)C(=O)[C@H](C)[C@@H](O)[C@H](C)/C=C/C(=O)O[C@H]2[C@@H](C)[C@@H](CC1)O[C@@]1(CC[C@@H](C)[C@@H](C[C@H](C)O)O1)[C@@H]2C [oligomycin A],0.578
9,CC1=C2C[C@H]3[C@@H](CC=C4C[C@@H](O)CC[C@@]43C)[C@@H]2CC[C@]12O[C@@H]1C[C@H](C)CN[C@H]1[C@H]2C [cyclopamine],0.448
10,CCCCC/C=C\C/C=C\C/C=C\C/C=C\CCCC(=O)NCC(=O)O [N-Arachidonoylglycine],0.376
11,CCCCC/C=C\C/C=C\C/C=C\C/C=C\CCCC(=O)NCCc1ccc(O)c(O)c1 [Arachidonoyl dopamine],0.658
12,CCCCC/C=C\C/C=C\C/C=C\C/C=C\CCCC(=O)NCc1ccc(O)c(OC)c1 [Arvanil],0.848
13,CCCCC/C=C\C/C=C\C/C=C\C/C=C\CCCC(=O)NCC(=O)O,0.263
14,CC(C)NCC(O)c1ccc(N)c(C#N)c1 (stereo unspecified),0.462
15,COc1ccc2c(c1OC)C(=O)O[C@@H]2[C@H]1c2cc3c(cc2CCN1C)OCO3.Cl [Hydrastine hydrochloride],0.423
16,COc1cc([C@@H]2c3cc4c(cc3[C@H](O)[C@H]3COC(=O)[C@H]23)OCO4)cc(OC)c1OC [Podophyllotoxin],0.884
17,Cl.Cl.Fc1ccc(C(OCCN2CCN(CCCc3ccccc3)CC2)c2ccc(F)cc2)cc1,0.168
18,CO/C1=C\C(C)=C\[C@@H](C)[C@@H](O)[C@@H](C)C/C(C)=C/C=C/[C@H](OC)[C@@H]([C@@H](C)[C@@H](O)[C@H](C)[C@@]2(O)C[C@@H](O)[C@H](C)[C@@H](C(C)C)O2)OC1=O [bafilomycin A1],0.924
